# The panel holds about 79,000 compounds, 15% with a hit somewhere; the sample as a whole holds those more often. Values without a mark were called inactive. Active and inactive are the calls of the source. Rule as the data show it: active = growth inhibition above about 70%; inactive = the rest.
# What was measured:
# [1] = NCI Yeast Anticancer Drug Screen. Data for the rad50 strain (AID 155);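 also: 0% = growth of vehicle-only cultures of the same strain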; settings: S. cerevisiae rad50 strain growth inhibition, active compounds read high
# Summary of the method: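 Compounds were tested on a yeast strain with an engineered DNA damage repair alteration; the reported value is growth inhibition normalised to vehicle treatment.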
# [2] = NCI Yeast Anticancer Drug Screen. Data for the mec2-1 strain (AID 157); settings: S. cerevisiae mec2-1 strain, active compounds read high
# Summary of the method: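 Growth inhibition is read against vehicle-treated controls after compound exposure of the mec2-1 yeast strain, which is defective in DNA damage repair or cell cycle control.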
# [3] = NCI Yeast Anticancer Drug Screen. Data for the sgs1 mgt1 strain (AID 161);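 also: 0% = growth of cultures given vehicle only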; settings: S. cerevisiae sgs1 mgt1 strain, active compounds read high
# Summary of the method: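 Compounds are added to genetically altered yeast, and growth is compared with cultures given vehicle alone to give percent inhibition.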
# [4] = NCI Yeast Anticancer Drug Screen. Data for the cln2 rad14 strain (AID 165);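 also: 0% = growth equal to vehicle treated cultures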; settings: S. cerevisiae cln2 rad14 strain, active compounds read high
# Summary of the method: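 Growth inhibition, relative to vehicle-treated controls, is the read-out. The test organism is a yeast strain with defined genetic alterations, cln2 rad14.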
# [5] = NCI Yeast Anticancer Drug Screen. Data for the bub3 strain (AID 167); settings: S. cerevisiae bub3 mutant strain, active compounds read high
# Summary of the method: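 Growth of a checkpoint-deficient yeast mutant is measured after compound exposure. Values represent inhibition relative to vehicle.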
# [6] = NCI Yeast Anticancer Drug Screen. Data for the mlh1 rad18 strain (AID 175); settings: S. cerevisiae mlh1 rad18 strain growth inhibition, active compounds read high
# Summary of the method: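 Cells of a genetically altered yeast strain, deficient in DNA damage repair, were treated with compound. Their growth was then compared with that of vehicle-treated cultures to give inhibition.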
# [7] = at 5.0 µM (retest, dose inferred, filed as 0.5)
# [8] = at 50.0 µM (retest, dose inferred, filed as 5.0)
Structure (SMILES),"growth inhibition [1, 7]","growth inhibition [1, 8]",growth inhibition ([1]; at 50.0 µM),"growth inhibition [2, 7]","growth inhibition [2, 8]",growth inhibition ([2]; at 50.0 µM),"growth inhibition [3, 7]","growth inhibition [3, 8]",growth inhibition ([3]; at 50.0 µM),"growth inhibition [4, 7]","growth inhibition [4, 8]",growth inhibition ([4]; at 50.0 µM),"growth inhibition [5, 7]","growth inhibition [5, 8]",growth inhibition ([5]; at 50.0 µM),"growth inhibition [6, 7]","growth inhibition [6, 8]",growth inhibition ([6]; at 50.0 µM)
N=C(N)Sc1cccc[n+]1[O-],99% (active),99% (active),98.8% (active),99% (active),99% (active),98.9% (active),100% (active),99% (active),98.2% (active),98% (active),98% (active),97.4% (active),100% (active),99% (active),99% (active),99% (active),99% (active),98.2% (active)
S=C=Nc1ccc(N2CCOCC2)cc1,96% (active),99% (active),99.3% (active),31%,100% (active),99.7% (active),41%,99% (active),99.7% (active),10%,99% (active),96.3% (active),26%,98% (active),99.2% (active),33%,99% (active),99.2% (active)
CCOC(=O)C1=C(C(=O)c2ccccc2)C(c2cccc([N+](=O)[O-])c2)C(C(=O)c2ccccc2)=C(C(=O)OCC)N1,-3%,60%,56.2%,5%,33%,25.6%,21%,36%,25.6%,-9%,27%,17%,-7%,63%,38.5%,-28%,42%,67.7%
O=[N+]([O-])c1cc(-c2ccccc2)c(O)c([N+](=O)[O-])c1,31%,78% (active),93.8% (active),22%,60%,88.8% (active),27%,71% (active),85.8% (active),27%,51%,74.8% (active),17%,55%,89.4% (active),31%,67%,92.8% (active)
OC(CSc1ccccc1)CN1CCN(c2ccc(Cl)cc2)CC1 (configuration not stated),8%,73% (active),84.2% (active),5%,43%,25.5%,6%,90% (active),79% (active),9%,62%,15.6%,7%,76% (active),80.8% (active),4%,73% (active),59.5%
O=C1C=C(Cl)C(=O)c2ccccc21,90% (active),99% (active),99% (active),35%,100% (active),99% (active),30%,99% (active),99.3% (active),31%,98% (active),99.1% (active),47%,99% (active),98.8% (active),53%,99% (active),99% (active)
CCN(CC)CC(O)CNc1ccc(NCC2CO2)c2c1C(=O)c1ccccc1C2=O (configuration not stated),71% (active),76% (active),34.1%,23%,79% (active),25.6%,76% (active),84% (active),48.8%,49%,83% (active),56%,43%,59%,-36%,52%,74% (active),59%
Cc1cc(I)nc2ccccc12,0%,15%,68.4%,-1%,1%,21.2%,-3%,8%,59%,-3%,-18%,-18.4%,-6%,-13%,26.8%,-2%,-12%,48.7%
COc1ccc2nc3cc(Cl)ccc3c(NCCCCCN3CCCCC3)c2c1,-3%,70% (active),77.6% (active),-3%,31%,39%,-7%,26%,47.1%,1%,45%,63%,-4%,4%,59.4%,0%,47%,59.9%

# From PubChem BioAssay (NCI)
